Measurements published in the supplement of paper PMC6555819.

How the values were obtained:
Assay in all cases: PBM binding z-score (relative to random genomic background probes); higher = stronger binding; sequences stand for … in GC…GCGATTGACAGCGTAGAATGAAGG
[1] = system: FXR:RXRa (NR concentration 270 nM, RXRa partner concentration 90 nM)
Summary of the method: (§1)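 Custom Agilent 4×180K protein-binding microarrays carried double-stranded probes. Their 34-nt variable regions held direct-repeat seeds, single-nucleotide variants, half-site ablations and random human genomic background sequences. Arrays were incubated 1 h with ligand-free nuclear receptor dimers in PBS pH 7.4, 2% milk, 0.02% Triton X-100, 1 mM DTT, 0.2 mg/mL BSA and 0.4 mg/ml salmon testes DNA. Antibodies against each partner (one per run) detected binding, and scanned fluorescence was regression-normalized. Binding z-scores use random background probes as reference.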

[2] = system: LXRa:RXRa (NR concentration 270 nM, RXRa partner concentration 90 nM)
Summary of the method: as §1

[3] = system: LXRa homodimer (NR concentration 270 nM)
Summary of the method: as §1

[4] = system: LXRb:RXRa (NR concentration 270 nM, RXRa partner concentration 90 nM)
Summary of the method: as §1

[5] = system: LXRb homodimer (NR concentration 270 nM)
Summary of the method: as §1

[6] = system: PPARa:RXRa (NR concentration 270 nM, RXRa partner concentration 90 nM)
Summary of the method: as §1

[7] = system: PPARg:RXRa (NR concentration 180 nM, RXRa partner concentration 90 nM)
Summary of the method: as §1

[8] = system: PPARg:RXRa 270nM:90nM, anti-RXR (NR concentration 270 nM, RXRa partner concentration 90 nM)
Summary of the method: as §1

[9] = system: PPARg:RXRa 30nM:10nM, anti-RXR (NR concentration 30 nM, RXRa partner concentration 10 nM)
Summary of the method: as §1

[10] = system: PPARg:RXRa 90nM:30nM, anti-RXR (NR concentration 90 nM, RXRa partner concentration 30 nM)
Summary of the method: as §1

[11] = system: PPARg:RXRa DBDmut IVT, anti-RXR (DBD mutation: RXRa K156A/R161A, NR concentration 270 nM, RXRa partner concentration 90 nM)
Summary of the method: as §1

[12] = system: PPARg:RXRa IVT, anti-PPARg (NR concentration 270 nM, RXRa partner concentration 90 nM)
Summary of the method: as §1

[13] = system: PPARg DBDmut:RXRa IVT, anti-PPARg (DBD mutation: PPARg1 K132A/R137A, NR concentration 270 nM, RXRa partner concentration 90 nM)
Summary of the method: as §1

[14] = system: PPARg DBDmut IVT, anti-PPARg (DBD mutation: PPARg1 K132A/R137A, NR concentration 270 nM)
Summary of the method: as §1

[15] = system: PPARg homodimer (NR concentration 180 nM)
Summary of the method: as §1

[16] = system: PXR:RXRa (NR concentration 270 nM, RXRa partner concentration 90 nM)
Summary of the method: as §1

[17] = system: PXR homodimer (NR concentration 270 nM)
Summary of the method: as §1

[18] = system: RARa:RXR (NR concentration 270 nM, RXRa partner concentration 90 nM)
Summary of the method: as §1

[19] = system: RARa homodimer (NR concentration 270 nM)
Summary of the method: as §1

[20] = system: RARb:RXRa (NR concentration 270 nM, RXRa partner concentration 90 nM)
Summary of the method: as §1

Sequence	PBM binding z-score [1]	PBM binding z-score [2]	PBM binding z-score [3]	PBM binding z-score [4]	PBM binding z-score [5]	PBM binding z-score [6]	PBM binding z-score [7]	PBM binding z-score [8]	PBM binding z-score [9]	PBM binding z-score [10]	PBM binding z-score [11]	PBM binding z-score [12]	PBM binding z-score [13]	PBM binding z-score [14]	PBM binding z-score [15]	PBM binding z-score [16]	PBM binding z-score [17]	PBM binding z-score [18]	PBM binding z-score [19]	PBM binding z-score [20]
CCGAGTAGGTTATGGTGCATTCAGGCAACGGTGA	0.234	0.34	0.363	0.361	0.234	1.52	2.04	3.55	1.15	3.04	3.71	2.67	0.333	-0.183	1.25	-0.0319	0.413	0.311	0.498	0.711
ATCTCTAGGGAAGACTCAGTTCAGTGAAGAACGC	-0.235	0.0835	0.196	-0.00503	0.414	-0.566	-0.0585	-0.317	-0.477	-0.307	0.54	0.0201	0.66	0.331	0.641	0.582	1.3	-0.127	0.457	-0.0542
AAAATGAGGTTACCAAAGATCAGGGAAACGCTTG	2.21	6.37	-0.0548	3.4	-0.136	3.71	3.49	3.24	1.2	2.53	4.97	4.33	2.73	0.928	0.63	1.71	0.241	2.47	-0.123	2.31
AGAATGAGGTTACCAAAGCTCAGGGAAACGCTTG	1.93	3.99	-0.0854	1.96	-0.341	3.46	2.2	2.57	0.532	1.81	3.42	3.11	0.652	0.289	0.125	0.966	-0.338	1.77	-0.239	2.15
CAAACTAGGTCAAGGCCAAAGTCGGTTTGTGCCA	3.98	2.52	0.111	1.71	-0.0886	4.91	8.07	6.77	4.34	6.26	8.27	8.75	3.6	3.41	3.12	1.8	-0.0922	2.28	-0.0524	4.25
TTACCAAGGTGAAGGTCGTTGGTCCCTCTGTAGA	1.16	1.1	-0.0893	1.2	-0.734	2.45	2.79	4.07	1.8	3.33	2.04	3.34	-0.723	-0.44	0.993	1.03	-0.26	1.49	-0.694	2.17
CAAACTAGGTCACAGAGGTCCAAGTCCGTGCGTA	4.06	3.27	0.422	2.32	0.233	5.18	8.72	7.58	5.04	7.32	8.78	9.18	3.75	2.44	2.41	3.43	0.225	3.05	0.32	4.22
CAAACTAGCTCACAGAGGTCAAAGTCCGTGCGTA	4.84	5.04	5.7	4.99	1.59	4.82	2.1	3.38	1.05	2.74	0.877	2.03	0.153	0.182	4.66	5.9	3.09	6.47	2.88	3.87
CAAACTAGTTCAAGGTCAAAGTCGGTTTGTGCCA	5.67	5.81	6.22	4.81	1.76	5.13	3.27	3.88	1.53	3.03	2.12	3.26	0.529	-0.205	3.85	5.23	3.52	5.1	0.936	4.34
CGAACTAGGTCAGCACAGGACAGTGAAGGATGAT	1.86	1.18	-0.345	0.466	-0.737	3.51	6.07	5.31	2.4	4.32	7.7	7.61	0.871	0.245	1.37	1.42	-0.395	1.03	0.213	3.65
CGGACTGGGGCAAGGTTACCATAACGCACAGCCA	0.491	1.02	-0.284	1.05	-0.449	2.67	4.88	4.78	2.59	4.2	4.9	5.59	0.588	0.000804	0.759	0.516	-0.28	1.03	-0.565	1.67
GATACAGGGTCAAGGGCAGAGTACGCGTATTGAT	6.94	4.74	0.422	4.1	0.257	5.92	6.21	5.97	2.9	4.69	2.9	4.2	0.998	0.413	2.15	4.01	0.827	4.22	0.496	4.77
CCTACTGGGCCACGAAAGGTCATTCATTCAGTGA	3.89	5.43	6.05	4.47	0.659	4.73	4.8	5.02	1.88	4.42	5.95	5.87	1.4	0.0477	3.21	5.7	2.12	5.5	1.45	4.15
CTCGAAAGGTCGGTTGGGGTGAGTATACGGATAA	3.34	2.38	0.622	2.86	1.41	3.38	0.807	1.47	0.13	0.958	0.404	1.47	0.0444	1.01	1.6	3.44	0.962	2.76	0.684	3.31
